Test results published in PubChem BioAssay.
A number with no mark means an inactive call. No rule for the calls is given here.

target: Pantothenate synthetase (Mycobacterium tuberculosis (strain ATCC 25618 / H37Rv)) (UniProt P9WIL5); test: Recombinant Mtb pantothenate synthetase (PanC) inhibitors, coupled enzyme, confirmatory (AID 375); settings: coupled enzyme assay; at 10 µM, hits give high values;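 also: 0% = full reaction with vehicle and 100% = no enzyme background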
Sequence (P9WIL5 whole entry, looked up): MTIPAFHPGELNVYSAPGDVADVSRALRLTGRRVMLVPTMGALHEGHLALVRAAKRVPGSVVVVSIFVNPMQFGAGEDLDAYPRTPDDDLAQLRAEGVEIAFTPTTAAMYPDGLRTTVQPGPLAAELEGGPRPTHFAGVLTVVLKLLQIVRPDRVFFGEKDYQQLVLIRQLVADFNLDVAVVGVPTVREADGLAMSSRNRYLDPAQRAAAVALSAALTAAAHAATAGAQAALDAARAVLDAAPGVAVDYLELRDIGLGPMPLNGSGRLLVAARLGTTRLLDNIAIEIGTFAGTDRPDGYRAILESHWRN

Row | SMILES | inhibition [%]
1 | Cc1cc(C(=O)Nc2cccnc2)no1 | 0
2 | O=C(CN1CCN(Cc2ccc(F)cc2Cl)C1=O)NCCCN1CCOCC1 | 0
3 | Cc1cc(C)nc(N2CCC(C(=O)NC3CCCCCC3)CC2)n1 | 1
4 | C#CCOC(=O)C1C2C=CC(C2)C1C(=O)O (stereo not given) | 1
5 | COc1ccc(C2c3c(oc4ccccc4c3=O)C(=O)N2c2ccc(C)cn2)cc1OC (stereo not given) | 0
6 | CCN(CC)CCCN1C(=O)C(O)=C(C(=O)c2ccco2)C1c1ccc(C)o1 (stereo not given) | 13
7 | CCCn1c(SCC(=O)Nc2cc(C)on2)nc2c1c(=O)n(C)c(=O)n2C | 0
8 | CCN(CC)C(=O)C1CCCc2c1[nH]c1ccc(Cl)cc21 (stereo not given) | 0
9 | COc1ccc(Cn2nnnc2C(c2cccnc2)N2CCN(c3ccc(O)cc3)CC2)cc1 (stereo not given) | 0
10 | N#Cc1cc2ccc(N3CCOCC3)cc2cc1C#N | 0
11 | c1ccc(OCc2nc(-c3ccccc3)no2)cc1 | 0
12 | CCN(CC)CCN1C(=O)Cn2c(C)c(C)c3cccc1c32 | 1
13 | Cn1c(Cl)cnc1C1CC(=O)c2cc(Cl)ccc2O1 (stereo not given) | 7
14 | CCC(=O)c1ccc(OCC(O)CN2CCN(S(=O)(=O)N3CCCCC3)CC2)cc1 (stereo not given) | 1
15 | COc1cc(C2c3c(oc4c(C)cc(C)cc4c3=O)C(=O)N2Cc2cccnc2)ccc1O (stereo not given) | 0
16 | CCOC(=O)C1CCN(C(=O)Nc2ccc3snnc3c2)CC1 | 6
17 | CCOC(=O)N1CCN(C(=O)COc2ccc(S(=O)(=O)NC(C)C)cc2)CC1 | 0
18 | CC1CCCCC1NC(=O)CCCc1nc2ccccc2c(=O)[nH]1 (stereo not given) | 0
19 | c1ccc(Cn2nnnc2CN2CCN(c3ncccn3)CC2)cc1 | 1
20 | O=C(O)Cn1cc2c(n1)CCCC2 | 0

Row | SMILES | inhibition [%]
21 | Cc1nc(=S)n(-c2ccccc2)[nH]1 | 0
22 | CCN(CC)C(=O)CSc1nc2ccccc2c(=O)n1CCC(=O)NCc1ccc(F)cc1 | 0
23 | CCc1nnc(NC(=O)C2CC(=O)N(Cc3ccco3)C2)s1 (stereo not given) | 0
24 | O=C(Cc1ccccc1)N1CCCC(c2nc(-c3cccs3)no2)C1 (stereo not given) | 0
25 | CCn1nnnc1SCC(=O)Nc1nc(-c2cccs2)cs1 | 0
26 | COc1ccc(CCNC(=O)c2cnn3ccccc23)c(OC)c1OC | 4
27 | O=C(COC(=O)C1CCN(S(=O)(=O)c2cccs2)CC1)c1cc2ccccc2o1 | 0
28 | COc1cc2c(cc1NC(=O)CSc1nnc(Cc3cccs3)n1C)oc1ccccc12 | 6
29 | CCCCCC(=O)N1CC2(CC)CN(C(=O)CCCCC)CC(CC)(C1)C2=O | 4
30 | Cc1ccc(-n2ncc3c(=O)n(CC(=O)NC4CCCCC4)cnc32)cc1C | 12
31 | O=C1c2ccccc2C(Nc2cccnc2)N1Cc1ccccc1Cl (stereo not given) | 0
32 | CCCCOC(=O)CN1C(=O)c2ccc(C(=O)OCCCC)cc2C1=O | 0
33 | CCN=C1SC(CC(=O)Nc2ccccc2OCC)C(=O)N1CC (stereo not given) | 0
34 | COc1ccccc1N1CC(O)=C(c2nc3ccccc3c(=O)[nH]2)C1=N | 13
35 | CC(CN(C)Cc1ccccc1)OC(=O)c1ccc2c(c1)OCCO2 (stereo not given) | 0
36 | CCn1c(SCC(=O)Nc2ccc3c(c2)OCO3)nnc1-c1ccccc1O | 2
37 | CC1CCc2nn(CC(=O)NCc3ccc(F)cc3)cc2C1 (stereo not given) | 7
38 | CCCC1(C(=O)OCC)NC(c2ccc(N(C)C)cc2)C2C(=O)N(c3ccccc3)C(=O)C21 (stereo not given) | 0
39 | Cc1cc(C(F)(F)F)nc(NCc2cccnc2)n1 | 0
40 | C=CCOc1cccc(C2/C(=C(\O)c3ccc(F)cc3)C(=O)C(=O)N2CCN(C)C)c1 (stereo not given) | 0
